Experiment [1] in a line: qHTS assay to test for compound auto fluorescence at 535 nm (green) in HEK293 cells (AID 720680). Background: qHTS replaces the single test concentration by a dilution series.
Experiment [2] can be described thus: qHTS assay to test for compound auto fluorescence at 460 nm (blue) in HEK293 cell free culture (AID 720681). The essentials: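 Blue fluorescence (Ex 405/Em 460 nm, triamterene-equivalent) was read immediately after pin transfer of compound or DMSO into medium (DMEM, 10% FBS) without cells.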
Experiment [3] is described as follows: qHTS assay to test for compound auto fluorescence at 535 nm (green) in HEK293 cell free culture (AID 720682). Put shortly:
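Compounds were pin-transferred into cell-free DMEM with 10% FBS, and green fluorescence was read at excitation 485 nm and emission 535 nm. Intensities were expressed as fluorescein-equivalent values.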

A short description of experiment [4]: qHTS assay to test for compound auto fluorescence at 590 nm (red) in HEK293 cell free culture (AID 720683). Put shortly:
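Red-channel autofluorescence of compounds in culture medium (DMEM, 10% FBS), no cells, measured at 540/590 nm. Rose Bengal sodium is the reference fluorophore for equivalence.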

A short description of experiment [5]: qHTS assay to test for compound auto fluorescence at 590 nm (red) in HepG2 cell free culture (AID 720684). Put shortly:
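No cells present: MEM + 10% FBS only. Compound pinned in, red label read (540/590 nm). Activity = fluorescence equivalent to Rose Bengal sodium.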

Experiment [6] can be described thus: qHTS assay to test for compound auto fluorescence at 460 nm (blue) in HepG2 cell free culture (AID 720685). The essentials:
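Cell-free plates of MEM plus 10% FBS received 23 nL compound or DMSO vehicle; blue-channel (405/460 nm) intensity scored against triamterene as reference fluorophore.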

Experiment [7] in a line: qHTS assay to test for compound auto fluorescence at 535 nm (green) in HepG2 cell free culture (AID 720686).
The target of experiment [8] is Glucocorticoid receptor (Homo sapiens) (UniProt P04150). Description: qHTS assay to identify small molecule agonists of the glucocorticoid receptor (GR) signaling pathway (AID 720691; active = well fitted activation curve with a large enough effect in the signal ratio in the repeat runs, not every such curve was filed as active; the % refers to the signal ratio). Put shortly:
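Agonist-mode qHTS in HeLa cells stably expressing a glucocorticoid-response-element beta-lactamase reporter. Fluorescence intensity read with FRET substrate (2 h, room temperature) after 18 h compound treatment at 37 C.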

The target is the same in experiment [9]. Nature of the experiment: qHTS assay to identify small molecule antagonists of the glucocorticoid receptor (GR) signaling pathway (AID 720692; active = well fitted inhibition curve with a large enough effect in the signal ratio in the repeat runs, not every such curve was filed as active; the % refers to the signal ratio; note: potency is the fitted concentration of half-maximal effect). Put shortly: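 Inhibition of dexamethasone-driven (5 nM final) beta-lactamase expression was measured in GRE-reporter HeLa cells over 18 h at 37C. Fluorescence was read after 2 h with the B/G FRET substrate at room temperature.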

Experiment [10] is described as follows: qHTS assay to identify small molecule antagonists of the glucocorticoid receptor (GR) signaling pathway - cell viability counter screen (AID 720693). Note: nearly all actives have a fitted effect of over 55% in size.
A short description of experiment [11]: qHTS assay for identifying genotoxic compounds that show differential cytotoxicity against isogenic chicken DT40 cell lines with known DNA damage response pathways - wild type cell line (AID 743012). Note: nearly all actives have a fitted effect of over 60% in size. Put shortly:
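Viability by ATP luminescence (CellTiter-Glo, 30 min RT) after 40 h compound treatment at 37 C/5% CO2, using 300 parental DNA repair-proficient DT40 cells per well.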

Experiment [12] can be described thus: qHTS assay for identifying genotoxic compounds that show differential cytotoxicity against isogenic chicken DT40 cell lines with known DNA damage response pathways - Rev3 mutant cell line (AID 743014). Note: nearly all actives have a fitted effect of over 55% in size. Note: potency is the fitted concentration of half-maximal effect.
Experiment [13] in a line: qHTS assay for identifying genotoxic compounds that show differential cytotoxicity against isogenic chicken DT40 cell lines with known DNA damage response pathways - Rad54/Ku70 mutant cell line (AID 743015). Note: nearly all actives have a fitted effect of over 60% in size. Note: potency is the fitted concentration of half-maximal effect.
Experiment [14] in a line: qHTS assay to identify small molecule antagonists of the androgen receptor (AR) signaling pathway - cell viability counter screen (AID 743033; note: nearly all actives have a fitted effect of over 45% in size).
Experiment [15] can be described thus: qHTS assay to identify small molecule antagonists of the androgen receptor (AR) signaling pathway using the MDA cell line - cell viability counter screen (AID 743041; note: nearly all actives have a fitted effect of over 45% in size). The essentials: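 Using the breast carcinoma line MDA-kb2 AR-luc, test chemicals were co-incubated with R1881 for 16 h; CellTiter-Fluor reagent, added at 15.5 h, provided a fluorescence measure of live cells.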

Experiment [16] in a line: qHTS assay to identify small molecule antagonists of the thyroid receptor (TR) signaling pathway - cell viability counter screen (AID 743064). Note: nearly all actives have a fitted effect of over 50% in size. The essentials:
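In-well cytotoxicity read by CellTiter-Fluor (30 min, 37 C) following 23.5 h exposure of GH3 cells bearing a TRE-luciferase sensor. Compounds were added alongside 1 nM (final) T3 to drive TR transactivation.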

Experiment [17] can be described thus: qHTS assay to test for compound auto fluorescence at 460 nm (blue) in HepG2 cells (AID 720687). The essentials:
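Blue-channel autofluorescence (Ex/Em 405/460 nm, triamterene-equivalent) was measured after 1 hr compound exposure at 37 C, 5% CO2. Cells were HepG2, plated overnight at 37 C in MEM plus 10% FBS.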

Results filed as inconclusive are left out. Activity calls are given as the source filed them. Unless noted, calls come from the whole dose curve; as a rule, active = well fitted curve in the direction sought with a large enough effect in the repeat runs; inconclusive = weak or mixed curves; inactive = no such curve, though single readings can be large; an effect the other way counts as inactive or inconclusive.

Chain of Glucocorticoid receptor (Homo sapiens) (P04150 whole entry, looked up): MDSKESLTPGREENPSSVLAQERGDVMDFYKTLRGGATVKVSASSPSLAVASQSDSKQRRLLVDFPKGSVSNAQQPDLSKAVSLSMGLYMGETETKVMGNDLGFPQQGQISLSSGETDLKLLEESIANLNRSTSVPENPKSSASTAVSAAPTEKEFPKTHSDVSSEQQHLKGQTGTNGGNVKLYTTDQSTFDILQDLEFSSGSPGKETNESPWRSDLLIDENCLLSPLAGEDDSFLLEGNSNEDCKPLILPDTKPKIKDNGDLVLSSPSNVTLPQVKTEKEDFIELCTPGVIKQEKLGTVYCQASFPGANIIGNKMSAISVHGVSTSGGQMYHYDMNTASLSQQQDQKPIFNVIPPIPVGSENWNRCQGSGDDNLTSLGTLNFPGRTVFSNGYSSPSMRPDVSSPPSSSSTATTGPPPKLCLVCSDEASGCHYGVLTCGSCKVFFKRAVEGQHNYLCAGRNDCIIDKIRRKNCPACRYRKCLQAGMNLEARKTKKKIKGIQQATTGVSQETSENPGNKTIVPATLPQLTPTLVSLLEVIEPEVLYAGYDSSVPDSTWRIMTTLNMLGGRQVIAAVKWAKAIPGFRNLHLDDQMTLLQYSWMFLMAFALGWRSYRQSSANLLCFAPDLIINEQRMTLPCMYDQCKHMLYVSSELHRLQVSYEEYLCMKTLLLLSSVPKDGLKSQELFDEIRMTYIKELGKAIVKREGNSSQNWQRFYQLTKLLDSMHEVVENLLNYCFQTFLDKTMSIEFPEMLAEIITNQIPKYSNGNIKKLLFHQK

As for `CN(N=O)C(N)=O`, the compound was called inactive in [1], in experiment [2], in experiment [3], in experiment [4], in experiment [5] and in experiment [6]. In addition, the call in [7] and in experiment [8] was inactive. Moreover, the Potency entry in experiment [9], in [10], in experiment [11], in experiment [12], in experiment [13] and in experiment [14] was “inactive” each time. For the same compound, the Potency result in [15] and in [16] was “inactive” in each case.
`C[C@]12CC[C@H]3[C@@H](CC=C4C[C@@H](O)CC[C@@]43C)[C@@H]1CC[C@@H]2O`: the call in experiment [1], in [2], in experiment [4], in experiment [5], in [6] and in experiment [7] was inactive. For the same compound, the outcome in experiment [17] and in [8] was inactive. Also, the Potency in [9] is 6.01 µM (active); in experiment [13] it was 29.8 µM (active). The Potency result in experiment [10], in experiment [11], in experiment [12], in [14] and in experiment [15] was “inactive” each time.
`COC(=O)c1ccccc1S(=O)(=O)NC(=O)N(C)c1nc(C)nc(OC)n1`: the outcome in experiment [1], in experiment [2], in [3], in experiment [4], in experiment [5] and in [6] was inactive. Moreover, the compound was classed as inactive in experiment [7] and in experiment [8]. The Potency result in experiment [9], in experiment [10], in experiment [12], in experiment [13], in [14] and in [15] was “inactive” each time. Moreover, in experiment [16], the Potency entry is “inactive”.
With `CC(=O)[C@H]1CC[C@H]2[C@@H]3CC[C@H]4C[C@H](O)CC[C@]4(C)[C@H]3C(=O)C[C@]12C`, the outcome in [1], in experiment [2], in experiment [3], in [4], in experiment [5] and in [6] was inactive. The compound was classed as inactive in experiment [7] and in experiment [17]. The Potency result in experiment [10], in experiment [14] and in experiment [15] was “inactive” each time.
`OCCSCSCCO`: the call in experiment [1], in experiment [2], in experiment [3], in [4], in experiment [5] and in experiment [6] was inactive. Further, in [7], the compound was called inactive. Further, the Potency entry in experiment [10], in experiment [11], in experiment [12], in experiment [13], in [14] and in experiment [15] was “inactive” each time. In experiment [16], the Potency result was “inactive”.
In the case of `COc1cc(OC)nc(NC(=O)NS(=O)(=O)c2ncccc2C(=O)N(C)C)n1`, the compound was classed as inactive in experiment [1], in [2], in [3], in experiment [4], in experiment [5] and in experiment [6]. Moreover, the result in experiment [7] and in [8] was inactive. In addition, the Potency entry in [11], in experiment [12], in experiment [13], in [14] and in experiment [15] was “inactive” throughout.
For `O=C1OC(c2ccc(O)c(S(=O)(=O)O)c2)(c2ccc(O)c(S(=O)(=O)O)c2)c2c(Br)c(Br)c(Br)c(Br)c21`, the compound was called inactive in [1], in experiment [2], in experiment [3], in experiment [4], in [5] and in experiment [6]. In addition, the result in experiment [7] and in experiment [8] was inactive. In addition, the Potency result in [10], in [11], in [12], in experiment [13], in experiment [14] and in experiment [15] was “inactive” throughout. For the same compound, the Potency entry in experiment [16] is “inactive”.
`OC(Cn1cncn1)(c1ccc(F)cc1)c1ccccc1F` (centres undefined): the compound was called inactive in experiment [1], in experiment [2], in [3], in [4], in experiment [5] and in [6]. Moreover, the compound was classed as inactive in [7] and in experiment [17]. In addition, the Potency entry in [10], in experiment [14], in [15] and in experiment [16] was “inactive” each time.
With `CCOP(=S)(OCC)Oc1nc(Cl)n(C(C)C)n1`, the compound was classed as inactive in experiment [1], in experiment [2], in experiment [3], in experiment [4], in experiment [5] and in experiment [6]. Further, the outcome in experiment [7] and in experiment [8] was inactive. Moreover, the Potency entry in [9], in experiment [10], in experiment [14] and in experiment [15] was “inactive” each time. Besides, the Potency in experiment [12] is 68.6 µM (active).

These data come from PubChem BioAssay (Tox21).
